SUMO Mot1 rescue: yeast Mot1-301 growth rescue at high temperature, primary screen, SUMOylation pathway inhibitor project, S. cerevisiae, ATP luminescence, 38.5C. S. cerevisiae Mot1-301 growth rescue; percent above DMSO median, 100 means doubled. growth rescue, % at 18.8 µM. 320,000 tested, 1% active;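 active = every valid replicate shows activation above 250% relative to neutral control wells; inactive = the rest, any valid replicate at or below 250%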
CHT allo act: CHT positive allosteric modulators, primary screen, cell-based, membrane potential dye, choline EC20; AID 488977, 2010; 310,000 tested, 0.49% active; High affinity choline transporter 1 (Homo sapiens), Q9GZV3; B-score at 10 µM; CHT-expressing cells; hits give high values; LV-AA mutant CHT in HEK293 cells;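 active = initial fluorescence not abnormally high and integrated response B-score, plate-corrected, over 3 SD above library mean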
Target sequence (Q9GZV3 whole entry, looked up): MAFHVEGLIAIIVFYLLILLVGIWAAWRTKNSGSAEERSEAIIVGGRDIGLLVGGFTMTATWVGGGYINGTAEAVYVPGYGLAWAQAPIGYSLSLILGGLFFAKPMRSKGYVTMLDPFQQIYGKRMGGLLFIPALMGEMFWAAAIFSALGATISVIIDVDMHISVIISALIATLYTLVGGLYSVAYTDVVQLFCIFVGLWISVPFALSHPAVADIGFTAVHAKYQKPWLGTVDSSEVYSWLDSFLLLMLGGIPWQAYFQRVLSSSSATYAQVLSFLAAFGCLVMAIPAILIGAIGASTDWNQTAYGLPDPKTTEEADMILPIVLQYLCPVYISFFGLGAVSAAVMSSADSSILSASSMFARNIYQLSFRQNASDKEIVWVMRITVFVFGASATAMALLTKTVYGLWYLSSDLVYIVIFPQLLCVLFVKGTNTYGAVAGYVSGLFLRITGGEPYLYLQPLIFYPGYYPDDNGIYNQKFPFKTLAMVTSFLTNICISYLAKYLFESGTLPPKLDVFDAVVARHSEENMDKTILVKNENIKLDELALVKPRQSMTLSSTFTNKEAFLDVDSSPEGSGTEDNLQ
MEKK2 WT-MEK5: modulators of MEK5 binding to wildtype MEKK2, primary screen, biochemical, multiplex bead flow cytometry, Alexa488-MEK5; 290,000 tested, 1.1% active; AID 1531, 2009; Mitogen-activated protein kinase kinase kinase 2 (Homo sapiens), Q9Y2U5; Alexa488-MEK5 binding to MEKK2 WT; actives lie on both sides; binding response (% of control), % at 10 µM; in the data active = binding response below about 67% or above about 130%
MEKK2 mut-MEK5: MEK5 binding signal on mutant MEKK2 PB1, primary screen, biochemical, multiplex bead flow cytometry, Alexa488-MEK5; Alexa488-MEK5 binding to MEKK2 mutant; percent response, % at 10 µM; 290,000 tested, 0.35% active; AID 1530, 2009; in the data active = percent response above about 24%, passing the limit was not always enough
MEKK3 PB1 HTS: modulators of MEKK3-MEK5 PB1 binding, primary screen, biochemical, wildtype MEKK3, multiplex bead flow cytometry, Alexa488-MEK5; 290,000 tested, 1.4% active; binding response (% of control), % at 10 µM; bead-based flow cytometry, Alexa488-MEK5 binding to MEKK3; actives lie on both sides; 0 = blocked by unlabeled MEK5, 100 = vehicle; Mitogen-activated protein kinase kinase kinase 3 (Homo sapiens), Q99759;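 active = binding response more than 3 SD above or below the average of its plate-row segment, actives on both sides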;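 also: Alexa488 bead fluorescence after subtracting the streptavidin-only scavenger bead signal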
CHT block: inhibitors of human choline transporter CHT | 310,000 tested, 0.86% active | CHT-expressing cells, membrane potential dye, choline response; hits give low values | AID 488975, 2010 | B-score at 10 µM | High affinity choline transporter 1 (Homo sapiens), Q9GZV3;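 active = B-score over 3 SD under the library average, and starting fluorescence ratio not unusually high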;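 also: choline stimulus applied at its EC90 after an EC20 pre-addition; B-score computed on integrated fluorescence ratio after choline addition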
MEKK2wt confirm: modulators of MEK5 binding to wildtype MEKK2, confirmation, biochemical, single concentration, multiplex bead flow cytometry | 5,900 tested, 2.4% active | shares compounds with MEKK3 PB1 HTS | binding response (% of control), % at 10 µM | Alexa488-MEK5 binding to MEKK2 WT; actives lie on both sides | AID 1892, 2009; in the data active = binding response below about 16% or above about 210%; inactive = in between
MEKK2mut confirm: mutant MEKK2 PB1-MEK5 binding signal retest – biochemical, single concentration, multiplex bead flow cytometry, confirmation | shares compounds with MEKK3 PB1 HTS | Alexa488-MEK5 binding to MEKK2 mutant | percent response, % at 10 µM | 5,900 tested, 2% active | AID 1893, 2009; in the data active = percent response mostly above about 71%, no sharp cut-off; inactive = mostly below about 38%;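 also: higher means compound restores mutant binding toward wildtype level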
MEKK3-MEK5 inh: MEKK3 wild-type PB1 binding to MEK5, inhibitors, confirmation, biochemical, bead multiplex flow cytometry, single concentration, wildtype | 5,900 tested, 1.8% active | shares compounds with MEKK3 PB1 HTS | binding response (% of control), % at 10 µM | AID 1894, 2009 | Alexa488-MEK5 binding to MEKK3; hits give low values;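 active = binding response below 72% of control, or above a set upper limit, though filed actives all read lower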;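 also: lower values mean stronger disruption of MEK5 binding to MEKK3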
Hits are given with their value; - = inactive; . = not tested or not shown; [ ] = another dose, or the depositor's remark. Compounds with a hit are over-represented: about 4.1% of the library has one in this group of screens.

SMILES	SUMO Mot1 rescue	CHT allo act	MEKK2 WT-MEK5	MEKK2 mut-MEK5	MEKK3 PB1 HTS	CHT block	MEKK2wt confirm	MEKK2mut confirm	MEKK3-MEK5 inh
COc1ccc2c(/C=C/c3cc[n+](C)cc3)c[nH]c2c1	-	-	168	48	-	-	-	-	-
O=C(/C=C/c1ccc(Br)o1)NC(c1ccccc1)c1ccccc1	-	-	-	-	140.0	-	-	-	-
O=C(NCc1cn(-c2ccccc2)nc1-c1ccccc1)c1ccc([N+](=O)[O-])cc1	-	-	-	-	131.0	-	-	-	-
Cc1cc(C(=O)OCC(=O)N2CCN(C(=O)c3ccco3)CC2)c(C)n1-c1ccc(F)cc1	-	-	-	-	-	-	.	.	.
CCOC(=O)CCC(NC(=O)CCCC(=O)NC(CCC(=O)OCC)C(=O)OCC)C(=O)OCC (centres undefined)	-	-	-	-	129.0	-	-	-	-
O=C(O)C1C2C=CC(O2)C1C(=O)NCCC1=CCCCC1 (centres undefined)	-	-	1.0[inhibitor]	-	1.0[inhibitor]	-	-	-	-
COc1ccc(Cl)cc1NC(=O)NCC1CCN(C(=O)OC(C)(C)C)CC1	-	-	-	-	128	-	-	-	-
CCOc1ccccc1NC(=O)CSc1nc2ccccc2nc1N1CCOCC1	-	-	-	-	-	-	.	.	.
COc1ccc(C(=O)CC(=O)c2ccc(OC)cc2)cc1	-	-	-	-	-	-	.	.	.
COc1ccccc1C(CNC(=O)c1cc(S(=O)(=O)N2CCOCC2)ccc1C)N1CCCC1 (centres undefined)	-	.	.	.	.	.	.	.	.
Cc1ccc(CNC(=O)C(=O)NCCC2=CCCCC2)cc1	-	-	-	-	72.0[inhibitor]	-	-	-	-
COc1ccc(-n2c(=S)[nH]c3cc(C(=O)Nc4ccc(OC)c(OC)c4)ccc3c2=O)cc1	-	-	-	-	140.0	-	-	-	-
Nc1nnc(SCC(=O)NN2C(=O)NC3(CCCCC3)C2=O)s1	-	-	-	-	-	-	.	.	.
Cc1ccc(CN(C(=O)c2ccc(Cl)c([N+](=O)[O-])c2)C2CCS(=O)(=O)C2)o1 (centres undefined)	-	-	-	-	-	-	.	.	.
O=C(C[n+]1ccc2ccccc2c1)c1cccc2ccccc12	-	-	-	-	-	-	.	.	.
CCOc1ccc(-c2noc(=O)[nH]2)cc1	-	-	39.0[inhibitor]	-	23.0[inhibitor]	-	-	-	-
O=C(CSc1nc2nc3c(cc2c(=O)n1-c1ccccc1)CCCC3)Nc1ccccc1	-	-	-	-	131	-	-	-	-
Cc1csc(SCC(=O)NCCc2ccc(Cl)cc2Cl)n1	-	-	-	-	69[inhibitor]	-	-	-	-
COc1cc(C)c(CN2CCC(n3nccc3NC(=O)C3CC3)CC2)cc1C	-	-	-	-	-	-	.	.	.
O=C(N/N=C/c1cccnc1)c1ccccc1[N+](=O)[O-]	-	-	-	-	58.0[inhibitor]	-	-	-	-
COc1ccc2c(c1)[C@H]1[C@H](CO2)[C@H](c2ccccc2)[C@]2(C)C(=O)N(Cc3ccc(C)cc3)CC(=O)N12	-	.	.	.	.	.	.	.	.
COCCNCCCCOc1ccc(Br)cc1C	-	-	-	-	-	-	.	.	.
OC(CN1CCNCC1)Cn1ccc2ccccc21 (centres undefined)	-	-	-	35	-	-	-	-	-
Cc1[nH]n(-c2cccc3ccccc23)c(=O)c1/C=N/NC(=O)c1cccc([N+](=O)[O-])c1	-	-	-	-	61[inhibitor]	-	-	-	-
CCOC(=O)Cc1c(C)nc2c(-c3ccc(Cl)cc3)c(C)nn2c1C	-	-	.	-	0.0[inhibitor]	-	-	-	-
SMILES	SUMO Mot1 rescue	CHT allo act	MEKK2 WT-MEK5	MEKK2 mut-MEK5	MEKK3 PB1 HTS	CHT block	MEKK2wt confirm	MEKK2mut confirm	MEKK3-MEK5 inh
COC(=O)c1cc(NC(=O)CN(c2ccc3c(c2)OCO3)S(C)(=O)=O)ccc1Cl	-	-	-	-	-	-	.	.	.
C#CCOCCOCCOCCNc1nc(N2CCN(C(=O)C([C@@H](C)CC)n3cc(C(N)COC(=O)C(F)(F)F)nn3)CC2)nc(N2CCN(C(=O)[C@H](CCCCN)n3cc(C(N)[C@H](C)CC)nn3)CC2)n1 (some centres undefined)	-	-	304.0	62.0	-	-	237.0	86.0	-
Cc1cc(=O)oc2c(C)c3occc3cc12	-	-	-	-	-	-	.	.	.
COc1ccc(N2C(=O)CC(Sc3nc(C)cc(C)c3C#N)C2=O)cc1 (centres undefined)	-	-	-7.0[inhibitor]	-	1.0[inhibitor]	-	-	-	-
CCn1c(C)[n+](CCOC(C)=O)c2cc(Cl)c(Cl)cc21	-	-	-	-	-	-	.	.	.
CC(=O)Nc1ccc(-c2nc3c(C)cccc3[nH]2)cc1	-	-	3.0[inhibitor]	-	3.0[inhibitor]	-	-	-	-
CCN1CCN(c2ccc(S(=O)(=O)N3CCCCC3)cc2NC(=O)COc2ccc(F)cc2Cl)CC1	-	-	139	-	-	-	-	-	-
CCOC(=O)COc1c(Br)cc(C2NC(=O)NC(C)=C2C(C)=O)cc1OC (centres undefined)	.	-	-	-	131.0	-	-	-	-
CCc1cc(=O)oc2c3c(cc(OCC(=O)NCCCCCC(=O)O)c12)OC(C)(C)CC3	-	-	-	-	-	-	.	.	.
CC(C)NC(=O)C1CCN(C(=O)N(C)C)CC1	-	-	-3.0[inhibitor]	-	1.0[inhibitor]	-	-	-	-
COCCNc1cc(C)nc2c(-c3ccccc3OC)c(C)nn12	-	-	-	-	-	-	.	.	.
Cc1ccc(NC(=S)N(CCN2CCCCC2)Cc2ccco2)cc1	-	-	-	-	-	-	.	.	.
O=C1C=CC(=O)N1CCCCCCN1C(=O)C=CC1=O	-	-	-	62	-	-	-	-	-
C[C@@H](O)C1NC(=O)[C@H](CCCCN)NC(=O)c2cc([N+](=O)[O-])cc(F)c2NCCCC[C@@H](C(N)=O)NC1=O (some centres undefined)	-	-	141	-	-	-	-	-	-
O=C(NCCc1ccccc1)/C(=C\c1ccccc1)NC(=O)c1ccco1	-	-	-	-	-	-	.	.	.
CNC(=O)c1cc2c(-c3ccccc3)nn(C)c2s1	-	-	-	-	-	-	.	.	.
CC(C)n1c(O)c(N=NC(=O)Cn2ccc(C(F)(F)F)n2)c2ccccc21	-	-	-	-	-	-	.	.	.

Screening results from PubChem.
